A selection: hits, their analogues and other compounds. The true share with any hit is near 1.5%.
MCL1 BIM primary: inhibitors of MCL1 binding to BIM-BH3, primary screen, biochemical, fluorescence polarization; Induced myeloid leukemia cell differentiation protein Mcl-1 (Homo sapiens), Q07820; GST-MCL1 / FITC-Bim-BH3 fluorescence polarization; inhibition, % at 10.9 µM; 0.68% of 320,000 active; AID 2057, 2009;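 active = inhibition above the mean inhibition of all tested compounds plus 3 SD, set per campaign, cut at about 40% in these data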;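 note: 0% = DMSO wells and 100% = unlabeled Bim-BH3 peptide control; higher means more loss of mP so more displacement of Bim peptide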
BCLXL inh: inhibitors of human Bcl-xL, primary screen, biochemical, fluorescence polarization, HTS; inhibition, % at 10.9 µM; GST-Bcl-xL / FITC-Bim BH3 peptide fluorescence polarization; AID 2129, 2009; 0.7% of 320,000 active; Bcl-2-like protein 1 (Homo sapiens), Q07817;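 active = inhibition above the mean of all tested compounds plus 3 SD, cutoff set per campaign, cut at about 30% in these data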;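 note: 0% = DMSO wells and 100% = unlabeled Bim-BH3 peptide competitor; inhibitors lower millipolarization by displacing the labeled peptide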
IDE inh: human IDE inhibitors in live cells, primary screen, fluorescence polarization, HEK cells, FAbetaB substrate | FAbetaB cleavage | inhibition, % at 5.59 µM | 0.41% of 320,000 active | AID 434962, 2010;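 active = percent inhibition above the average of all tested compounds plus 3 SD, set per screening campaign, cut at about 16% in these data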;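 note: IDE supplied by intact live HEK cells; FP after avidin binding of uncleaved biotin substrate so inhibition keeps polarization high; 0% = DMSO wells and 100% = 60 µM reference IDE inhibitor Ii1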
MEX-5 binding: MEX-5 zinc finger RNA-binding disruptors – biochemical, C. elegans, fluorescence polarization, MLPCN library, primary screen; activity score (negative = inhibition of binding), % at 10 µM; 0.38% of 300,000 active; MEX-5/FITC-TCR2 RNA binding; hits give low values; Zinc finger protein mex-5 (Caenorhabditis elegans), Q9XUB2;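 active = inhibition past about -25% in most replicates, and total fluorescence under double the plate's negative control median, limit read from the data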;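 note: 0% = DMSO and -100% = 5 µM competing unlabeled TCR2 RNA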
IDE cell activ: human IDE activators in live cells, primary screen, fluorescence polarization, HEK cells, FAbeta-B substrate. 0.073% of 340,000 active. AID 493087, 2011. activation, % at 5.96 µM. Insulin-degrading enzyme (Homo sapiens), P14735. FAbeta-B cleavage; 0% vehicle, 100% cell-free pure enzyme wells;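 active = activation above the mean of all tested compounds plus 3 SD, set per screening campaign, cut at about 17% in these data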
GLD-1 TGE inh: GLD-1/TGE RNA complex disruptors, primary screen, biochemical, fluorescence polarization; Female germline-specific tumor suppressor gld-1 (Caenorhabditis elegans), Q17339; purified GLD-1 + fluorescein TGE RNA; inhibition, % at 5.96 µM; 0.44% of 320,000 active; AID 2280, 2010;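 active = percent inhibition above a per-plate cutoff, the plate mean of test compounds plus 3 SD, cut at about 30% in these data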;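 note: 0% = DMSO wells with GLD-1 and probe and 100% = wells lacking GLD-1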
Target sequence (Q17339 whole entry, looked up): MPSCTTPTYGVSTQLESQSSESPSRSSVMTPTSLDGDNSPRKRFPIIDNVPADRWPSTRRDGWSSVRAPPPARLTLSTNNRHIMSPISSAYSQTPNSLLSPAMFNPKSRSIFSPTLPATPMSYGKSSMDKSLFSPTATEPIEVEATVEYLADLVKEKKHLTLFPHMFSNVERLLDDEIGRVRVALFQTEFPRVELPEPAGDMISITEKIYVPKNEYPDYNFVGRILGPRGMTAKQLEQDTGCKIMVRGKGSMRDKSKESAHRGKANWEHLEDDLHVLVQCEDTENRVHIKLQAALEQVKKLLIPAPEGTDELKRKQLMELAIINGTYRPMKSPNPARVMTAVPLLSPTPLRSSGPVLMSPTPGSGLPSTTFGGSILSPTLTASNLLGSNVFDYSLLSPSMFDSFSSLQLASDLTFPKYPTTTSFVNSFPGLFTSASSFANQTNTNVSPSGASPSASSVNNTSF
GLD-1 TGE cf: GLD-1/TGE RNA binding inhibitors, retest, confirmation, biochemical, fluorescence polarization, triplicate; shares compounds with GLD-1 TGE inh; inhibition, % at 5.96 µM; 10% of 550 active; GLD-1/FL-TGE RNA fluorescence polarization;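 active = average inhibition across triplicates above the hit cutoff set in the primary screen, cut at about 32% in these data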;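 note: 0% = GLD-1 with RNA probe and DMSO and 100% = wells lacking GLD-1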
* hit, by the source's call; . = no result shown.

SMILES	MCL1 BIM primary	BCLXL inh	IDE inh	MEX-5 binding	IDE cell activ	GLD-1 TGE inh	GLD-1 TGE cf
CC(C)C1=C2OC(N)=C(C#N)C(C#N)=C2C(C)CC1 (stereo not given)	38	35*	4	-17	-4	39*	15
Cc1cc(Oc2ccc(=O)[nH]n2)nc(Cl)n1	34	40*	1	0	2	35*	-5
CCOC(=O)c1ccc(C(=O)OCC)c(NC(=S)Nc2ccc([N+](=O)[O-])cc2OC)c1	6	3	2	-2	-2	3	.
O=C1CCc2cc(S(=O)(=O)NCc3ccc(F)cc3)cc3c2N1CCC3	-2	-2	-1	3	4	-6	.
CCC1c2ccc(C)n2CCN1C(=O)Nc1ccccc1C(=O)OC (stereo not given)	44*	41*	3	-5	2	35*	-1
Cc1cc(NS(=O)(=O)c2ccc(NC(=O)Nc3cccc(C(F)(F)F)c3)cc2)no1	-1	5	0	2	-1	8	.
Cc1cc(F)cc(C)c1Cn1cnc2c(cnn2C(C)(C)C)c1=O	.	.	6	.	-2	4	.
O=C1/C(=C/c2cccc([N+](=O)[O-])c2)Oc2cc(O)ccc21	-5	5	5	3	1	-11	.
CCOC(=O)C1=C2NC(=O)c3ccccc3N2C(=O)C1	43*	48*	7	-31*	-3	52*	4
CCOC(=O)CC1=C(C(=O)OCC)C(c2ccc(C)o2)C(C#N)=C(N)O1 (stereo not given)	31	37*	1	-19	-2	34*	7
CCC(C)Nc1nc(OC(C(F)(F)F)C(F)(F)F)nc(OC(C(F)(F)F)C(F)(F)F)n1 (stereo not given)	-1	-3	-2	0	2	36*	-2
N#C/C(=C\c1ccc(O)cc1)C(=O)NCc1ccccc1	-1	1	-1	0	0	-3	.
CCSC1(SCC)N=C(N)C2(C#N)C(c3ccccc3)NC3=C(CCC3)C12C#N (stereo not given)	26	27	2	0	8	50*	-2
COc1ccc(/C=C(\C#N)C(=O)NCc2ccccc2)cc1O	-2	1	0	2	-1	1	.
N#Cc1c(NCCCO)nc(NCc2ccccc2)c2c1CCN(Cc1ccccc1)C2	34	31*	-1	0	-1	33*	14
CCCCC(=O)NCc1ccc2c(c1)cc(C)n2C	14	12	3	-1	4	14	.
O=C(NCc1ccccc1Cl)c1cc2c(s1)CS(=O)(=O)C2	4	2	0	-1	1	1	.
COc1ccc(CN(C)C(=O)Cn2cnc3c(OCc4ccccc4)ncnc32)cc1OC	.	.	1	.	2	1	.
Cc1nn(CC(=O)NC(=O)NC2CCCCC2C)c(=O)c(C#N)c1C (stereo not given)	-1	0	-2	0	6	3	.
Cc1ccc[n+](-c2nc([O-])sc2/C=N/Nc2ccc([N+](=O)[O-])cc2)c1	40*	42*	5	-12	6	39*	39*
CCN(CC)S(=O)(=O)c1ccc2[nH]c(=O)c3ccccc3c2c1	.	.	.	-1	-3	.	.
CCCCCCCCNC(=O)/C(C#N)=C/c1ccccc1[N+](=O)[O-]	25	27	7	-2	-12	25	.
Cc1cc(C)c(S(=O)(=O)N2CCN(C(=O)c3ccccc3OCc3c(C)noc3C)CC2)c(C)c1	.	.	.	.	8	.	.
COc1ccc(Nc2ncc3c(n2)CC(c2ccc(OC)cc2)CC3=O)cc1 (stereo not given)	-1	4	1	3	-3	45*	1
Cc1ccc(S(=O)(=O)Nc2cc3c(C(=O)Nc4ccccc4)c(C)oc3c3ccccc23)cc1	22	21	4	0	-3	128*	105*
SMILES	MCL1 BIM primary	BCLXL inh	IDE inh	MEX-5 binding	IDE cell activ	GLD-1 TGE inh	GLD-1 TGE cf
Cc1cc(/C=C(\C#N)c2nnc(N3CCOCC3)n2-c2ccccc2)c(C)n1-c1ccccc1	26	23	1	1	.	49*	5
CCOC(=O)CC1=C(C(=O)OCC)C(c2ccc(OC)cc2OC)C(C#N)=C(N)O1 (stereo not given)	43*	39*	7	-9	4	35*	10
CC(C)/C=C/C(=O)N1CCC(N2CCC(C(=O)NCc3ccccn3)CC2)CC1	26	28	6	-4	4	35*	8
CCc1cccc(NC(=O)CCCn2nc(CC)n3c(cc4occc43)c2=O)c1	31	30	3	2	-2	31*	-3
CC1CCC(C(C)C)C(OC(=O)C2=C3c4ccccc4S(=O)(=O)N3CC2)C1 (stereo not given)	5	2	2	3	0	49*	0
O=C(c1ccco1)N(c1ccccn1)c1ccccn1	7	4	4	0	0	-4	.
CCOc1ccccc1-n1c(SCC(=O)N(C(C)C)C(C)C)nnc1-c1cccnc1	-2	6	12	3	-20	5	.
CN(C)NC(=S)Nc1ccc2nc(-c3ccccn3)c(-c3ccccn3)nc2c1	25	16	-2	-5	5	20	.
CCN1C(c2ccccc2)=C(c2ccccc2)S/C1=C\C=C1/SC(=S)N(C)C1=O	24	13	2	-2	-4	-2	.
Cc1cc(OCCSc2nnc(-c3cccs3)n2C)ccc1Cl	-1	-3	12	0	-22	-8	.
Cc1ccc(NC(=O)c2ccccc2N(C)S(=O)(=O)c2ccccc2)c(C)c1	-5	0	11	0	6	2	.
O=C(CN1CCN(S(=O)(=O)N2CCCCC2)CC1)Nc1ccc(Br)cc1	-5	2	0	-1	-5	10	.
CCCCc1cc(=O)oc2cc(C)c(CN3CCCC3)c(O)c12	26	10	8	-2	6	10	.
C=CCN1CN(S(=O)(=O)c2cccc(Cl)c2)c2nc3ccccc3nc21	30	34*	8	-10	8	45*	0
CSc1ccc(CN(C)CC(=O)NC(C)c2ccccc2)cc1 (stereo not given)	-5	-1	2	1	3	54*	-2
CCCCOc1ncnc2c1[nH]c1ccc(OCC)cc12	10	1	6	1	-3	10	.
C(=Cc1c[nH]c2ccccc12)c1nccc2ccccc12	.	.	.	.	-8	.	.

Screens from PubChem BioAssay.
